Screening data deposited in PubChem BioAssay by National Center for Advancing Translational Sciences (NCATS).
An excerpt weighted towards active compounds, which were near 4.6% of everything screened.
TRHR agonist – TRH receptor (human) agonism; P34981; TRHR cells, calcium flux fluo-8, FDSS agonist mode; activation, % at 2 µM; 360,000 tested, 0.18% active; AID 493084; also: 0% is about no effect
Target sequence (P34981 whole entry, looked up): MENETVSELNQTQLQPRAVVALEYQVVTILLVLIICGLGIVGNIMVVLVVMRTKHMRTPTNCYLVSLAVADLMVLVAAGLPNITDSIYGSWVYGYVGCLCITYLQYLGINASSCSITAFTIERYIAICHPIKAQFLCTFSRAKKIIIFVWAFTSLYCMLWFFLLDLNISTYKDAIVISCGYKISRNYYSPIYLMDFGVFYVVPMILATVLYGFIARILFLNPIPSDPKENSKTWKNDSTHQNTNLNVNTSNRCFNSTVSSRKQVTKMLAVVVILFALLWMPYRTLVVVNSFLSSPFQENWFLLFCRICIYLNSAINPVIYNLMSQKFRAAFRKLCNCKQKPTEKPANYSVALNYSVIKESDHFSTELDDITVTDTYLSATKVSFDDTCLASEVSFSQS
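TRHR-expressing cells loaded with fluo-8 calcium dye; 23 nL library compound pin-transferred, kinetic FDSS fluorescence (Ex 480/Em 530) recorded about 180 s for agonist-induced calcium release, before a 10 nM TRH EC20 addition for potentiator mode.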
D1 PAM – enhances dopamine response at the human D1 receptor; P21728; HEK293 TREx D1 cells, calcium flux, dopamine EC20 potentiation; potentiation, % at 10 µM; 360,000 tested, 0.036% active; in the data active = potentiation above about 30%; also: 0% is about no effect
TRHR PAM – allosteric enhancers of human TRH receptor; 360,000 tested, 0.66% active; TRHR cells, fluo-8 calcium fluorescence, EC20 TRH enhancement; P34981; enhancement, % at 2 µM; AID 493056; in the data active = enhancement above about 30%; also: 0% is about no effect
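Enhancer read-out: after compound pinning and an initial kinetic agonist-mode read, an EC20 of TRH (10 nM final) was injected and fluo-8 calcium signal (Ex 480/Em 530) followed at 1 s/cycle for 100 cycles in TRHR-expressing cells.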
Epigenetic reg – regulators of epigenetic silencing causing reporter derepression in mouse cells | murine LDR cells, GFP reporter derepression, 30 h | Potency, µM (titrated, usually from 53.9 µM), without a hit: top-dose GFP activation, hits mostly activators | 280,000 tested, 0.2% active; active = well fitted activation curve with a large enough effect; inconclusive = small, poorly fitted or top-dose-only effect; also: potency is read from the fitted curve at half-maximal effect; % of control where 0% means no effect; nearly all actives have a fitted effect of over 60% in size
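Reporter derepression read as number of fluorescent GFP-positive objects, 20-120 um in size, counted by laser-scanning cytometer. Mouse LDR line with an epigenetically silenced CMV-GFP locus; compound incubation 30 h, 37 C.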
D1 antagonist – human D1 dopamine receptor antagonism. P21728. HEK293 TREx D1 cells, calcium flux, dopamine EC80; stronger effect = lower value. activity change, negative = inhibition, % at 10 µM. 360,000 tested, 3.2% active. AID 504652; in the data active = activity change below about -30%; also: % is scaled to controls: 0 for no effect and ±100 for the full control effect
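HEK293 T-REx cells expressing inducible, force-coupled D1 receptor; no-wash Ca dye, 30–90 min RT. Cmpd → 180 s read at 1 Hz → EC80 DA → 180 s read.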
D1 agonist – activates the human D1 dopamine receptor. P21728. HEK293 T-REx D1 cells, calcium flux, agonist mode. activation, % at 2 µM. 360,000 tested, 1% active. AID 504660; also: 0% is about no effect
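Agonism was scored from calcium flux recorded over 180 s (1 read/s) after pintool compound addition, following a 10-cycle baseline. Cells were inducible force-coupled HEK293 TREx D1, plated overnight at 30 C and loaded with no-wash calcium dye.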
The depositor's hits bear a star; ? = inconclusive; . = no result shown; ! = not active in a repeat; [ ] = dose if it differs, or a comment. Rule as the data show it, unless noted: active = activation above about 30%; inactive = the rest.

SMILES	TRHR agonist	D1 PAM	TRHR PAM	Epigenetic reg	D1 antagonist	D1 agonist
CCOC(=O)c1cc(C)sc1/N=C/C1C(=O)CC(C)(C)CC1=O	0	-8	-3	-2%	-6	-2
Cc1cc(C)c2c(=O)n(CC(=O)NC3CCCC3)sc2n1	0	2	-3	0%	8	9
Cc1ccc(NC(=O)c2cc(-c3ccccc3)nn2-c2ccccc2)cc1	0	-2	-6	-1%	0	5
Cc1cccc(N(CC(=O)N2CCN(c3ccc(F)cc3)CC2)S(C)(=O)=O)c1C	0	-3	-2	3%	-13	3
COC(=O)c1ccc(NC(=O)CCn2cnnn2)cc1	0	-4	-3	-1%	4	1
CC1(C(=O)NCCOc2ccccc2Cl)CC1(Cl)Cl (centres undefined)	0	-5	1	.	-65*	1
CCCCCCC(=O)N1C/C=C\C(c2ccc(OC)cc2)N(Cc2ccc(F)cc2)C(=O)[C@H]1Cc1ccccc1 (some centres undefined)	2	-2	-8	-2%	-35*	13
CCOc1ccc(N2CC(C(=O)Nc3ccccc3N3CCOCC3)CC2=O)cc1 (centres undefined)	-1	-1	0	0%	-30*	5
Cc1[nH]c2ccccc2c1C(=O)C(=O)NC1CC(=O)N(c2cccc(F)c2)C1 (centres undefined)	0	2	-5	4%	.	-2
CCOc1ccc(/C(C)=N/NC(=O)c2nnn(-c3nonc3N)c2-c2cccs2)cc1	3	41*	12	.	107	115*
CC(C)c1c(C(=O)N/N=C/c2ccsc2)nnn1-c1nonc1N	2	19	18	.	28	39*
CCN(Cc1ccccc1)S(=O)(=O)c1ccc(S(=O)(=O)N2CCN(CCC#N)CC2)cc1	1	-5	-10	-1%	-42*	-1
O=C(Nc1nc2c(s1)CCCC2)c1ccc(N2C(=O)CCC2=O)cc1	0	-7	25	.	-71*	3
COCCSc1ccccc1C(=O)N1CCN(c2ccccc2)CC1	0	0	3	3%	5	4
Cc1ccc(NC(=O)c2cc([N+](=O)[O-])ccc2N2CCOCC2)cc1C	-1	-2	-2	.	-30*	1
CC(NC(=S)Nc1cccc(C(F)(F)F)c1)C(C)(C)C (centres undefined)	0	-9	-3	1%	-35*	18
COc1ccc(CCNc2ccc(N3C(=O)CC(C)C3=O)cc2[N+](=O)[O-])cc1OC (centres undefined)	0	-7	-4	0%	-34*	17
Cc1cc2c(=O)n(CC(=O)N3CCN(c4ccccc4)CC3)cnc2s1	-2	-3	1	-1%	0	-1
Cc1oc(-c2ccc(C(=O)NCc3ccc(Cl)cc3)cc2)nc1CS(=O)(=O)c1ccccc1	1	0	1	?	-6	0
Cc1c(/C=N\NC(=O)C2COc3ccc(C(C)(C)C)cc3O2)c2ccccc2n1C (centres undefined)	1	-12	-24	-1%	-86*	-1
CCOC(=O)c1c(NC(=O)c2cc(-c3cccc(OC)c3)on2)sc2c1CCCC2	1	1	5	-1%	6	0
CCS(=O)(=O)c1ncc(Cl)c(C(=O)Nc2ccc(S(=O)(=O)N(C)c3ccccc3)cc2)n1	1	-18	-11	2%	-61*!	2
Cc1cccc(C)c1NC(=O)Cn1nnc(C(=O)Nc2c(C)cccc2C)c1N	-1	3	-1	2%	5	2
O=C(Cn1c(=O)n(Cc2nc(-c3ccccc3)no2)c(=O)c2cc3c(cc21)OCO3)Nc1ccc(Cl)cc1	1	-1	2	-2%	-3	7
CCOc1ccc(C(=O)CCC(=O)N(CC)CC(=O)NCc2cccs2)cc1	0	8	-3	.	-12	0
SMILES	TRHR agonist	D1 PAM	TRHR PAM	Epigenetic reg	D1 antagonist	D1 agonist
CCCCOc1cccc(C2C(C(=O)c3ccc(C)o3)=C(O)C(=O)N2c2nnc(C)s2)c1 (centres undefined)	3	-2	-4	.	10	8
COc1ccc(NC(=O)CNC(=O)c2ccco2)cc1	1	-4	-3	.	-1	5
CCOC(=O)c1c(C)[nH]c(C)c1S(=O)(=O)N1CCCC(C(=O)NCc2cccc(C)c2)C1 (centres undefined)	0	6	7	1%	-4	1
CCOc1ccc(S(=O)(=O)NCc2ccc3c(c2)CCN3C(=O)c2ccc(C)cc2)cc1	-1	-3	-2	-5%	4	0
O=C(NCCN1CCCC1)c1ccc(Cl)cc1	1	-4	10	1%	-7	0
Cc1cccc(CC(=O)NCCc2csc(-c3ccc(C(F)(F)F)cc3)n2)c1	0	1	1	0%	-13	4
Cn1c(=O)c2c(nc(SCc3cccnc3)n2Cc2ccccc2)n(C)c1=O	-1	-7	10	0%	-41*	0
COc1cc(C(=O)Nc2cccc(-n3cnnn3)c2)cc(OC)c1OC	0	-12	-3	.	-9	3
Cc1ccc(CC(=O)Nc2ccc(F)c([N+](=O)[O-])c2)cc1C	1	-4	-1	-3%	-35*	9
CCN1CCN(C(=O)NC(C(=O)NC2C(=O)N3C(C(=O)O)=C(CSc4nnnn4C)CSC23)c2ccc(O)cc2)C(=O)C1=O (centres undefined)	.	.	.	-2%	.	.
CCOC(=O)c1cc(-c2ccccc2)n(CCC(=O)Nc2ccc(C(F)(F)F)cc2)c1C	11	-6	-4	?	2	85*
CN(CC1CCCN(CCc2cccc(C(F)(F)F)c2)C1)C(=O)c1ccco1 (centres undefined)	3	11	24	.	-40*	3
COc1ccc(C)cc1NC(=O)CSc1ccc(-c2ccco2)nn1	-1	42*	1	.	-7	0
CCCCCCCCCCC[N+](C)(C)CC/C=C1/c2ccccc2Sc2ccc(Cl)cc21	2	-9	1	.	-8	48*
COc1cccc(Cn2c(N)c(C#N)c3nc4ccccc4nc32)c1OC	-1	-2	8	?	-43*	7
Cc1ccc(C(=O)OCn2ncc(Cl)c(Cl)c2=O)cc1	-1	-8	7	-1%	-48*	13
COc1ccc(/C=C/C(=O)Nc2nc(-c3cccs3)ns2)cc1OC	0	3	2	?	-25	2
CCC1CN(C(=O)N2CCC(C(=O)NCc3ccccc3C)CC2)c2ccccc2O1 (centres undefined)	0	-2	0	1%	-8	6
CCOc1ccc(/C=C/c2nc(C#N)c(NC(C)c3ccccc3)o2)cc1 (centres undefined)	0	1	-3	1%	2	3
CCN(C(=O)c1coc(=O)c2ccccc12)c1ccccc1C	0	1	7	-1%	-7	1
